In the antibiotic and cytotoxicity screens of Wong et al. (2023):
In all, about 39,000 compounds went through this assay and about 1,500 (3.8%) were called active. What follows is part of a selection rich in actives, with near analogues and random picks from the rest.

System: HSkMC (human skeletal muscle cells)
Test: cytotoxicity call (relative viability < 0.9)
Conditions: 10 µM

Row | SMILES | cytotoxicity call
1 | CC(C)NC(=O)N1Cc2cc(C(=O)NC3Cc4ccccc4C3)nc(-c3cccc(-c4cccnc4)c3)c2[C@@H]1CCO | active
2 | C[C@@H]1CN([C@@H](C)CO)C(=O)CCCn2cc(nn2)CO[C@@H]1CN(C)S(=O)(=O)c1ccc2c(c1)OCCCO2 | inactive
3 | Cc1noc(C)c1S(=O)(=O)Nc1cccc2c1O[C@@H](CN(C)CC1CC1)[C@@H](C)CN([C@@H](C)CO)C2=O | inactive
4 | COc1ccc(NC(=O)N2CCCCN3[C@H](COCCN(C)C)[C@H](c4ccc(C#Cc5ccccc5)cc4)[C@@H]3C2)cc1 | active
5 | C[C@@H]1CN([C@@H](C)CO)C(=O)c2cccc(NC(=O)Nc3ccc4c(c3)OCO4)c2O[C@@H]1CN(C)Cc1ccc(Cl)c(Cl)c1 | inactive
6 | C[C@@H]1CCCCO[C@H](CN(C)Cc2ccc(Cl)c(Cl)c2)[C@@H](C)CN([C@H](C)CO)C(=O)c2cc(NC(=O)NC3CCCCC3)ccc2O1 | inactive
7 | C[C@@H]1CN([C@H](C)CO)C(=O)c2cccc(NS(=O)(=O)c3ccc(Cl)cc3)c2O[C@@H]1CN(C)Cc1ccc(Oc2ccccc2)cc1 | inactive
8 | C[C@@H]1CN([C@@H](C)CO)C(=O)c2c(c3ccccc3n2C)-c2ccccc2CO[C@H]1CN(C)Cc1cccc(F)c1 | inactive
9 | C[C@@H]1CN([C@H](C)CO)C(=O)Cc2cc(NC(=O)CCCCCC(=O)Nc3ccccc3N)ccc2O[C@@H]1CN(C)Cc1ccc(Cl)c(Cl)c1 | inactive
10 | O=C1O[C@H](c2ccccc2)[C@H](c2ccccc2)N2[C@H]1[C@@H](C(=O)N1CCCCCCC1)[C@]1(C(=O)Nc3ccccc31)[C@H]2c1ccc(O)cc1 | active
11 | COC1(NC(=O)C(C(=O)[O-])c2ccc(O)cc2)C(=O)N2C(C(=O)[O-])=C(CSc3nnnn3C)COC21.[Na+].[Na+] (centres undefined) | inactive
12 | CC(C)NC(=O)N(C)C[C@H]1Oc2cc(-c3ccccc3F)ccc2S(=O)(=O)N([C@@H](C)CO)C[C@H]1C | inactive
13 | C[C@@H]1CN([C@@H](C)CO)C(=O)c2cc(NC(=O)Cn3cnnn3)ccc2O[C@@H]1CN(C)Cc1ccc(Cl)c(Cl)c1 | inactive
14 | COc1ccc(NC(=O)Nc2ccc3c(c2)C(=O)N([C@@H](C)CO)C[C@@H](C)[C@@H](CN(C)Cc2ccc(-c4ccccc4)cc2)O3)cc1 | inactive
15 | C[C@H](CO)N1C[C@H](C)[C@H](CN(C)S(C)(=O)=O)Oc2ccc(NC(=O)Nc3ccccc3)cc2CC1=O | active
16 | COc1ccc(S(=O)(=O)Nc2ccc3c(c2)C(=O)N([C@H](C)CO)C[C@H](C)[C@H](CN(C)C(=O)NC2CCCCC2)OCCCC[C@H](C)O3)cc1 | inactive
17 | C[C@H](CO)N1C[C@H](C)[C@@H](CN(C)C(=O)Nc2cccc3ccccc23)Oc2ccc(NC(=O)Nc3ccccc3)cc2C1=O | inactive
18 | C[C@@H]1CN([C@@H](C)CO)C(=O)c2cccc(NC(=O)C3CCCCC3)c2O[C@H]1CN(C)Cc1ccc(C(F)(F)F)cc1 | inactive
19 | C[C@H]1CN([C@@H](C)CO)C(=O)Cc2cc(NC(=O)Nc3ccc(C(F)(F)F)cc3)ccc2O[C@@H]1CN(C)C(=O)Nc1ccccc1 | inactive

Row | SMILES | cytotoxicity call
20 | C[C@@H]1CN([C@@H](C)CO)C(=O)c2cccc(NC(=O)Nc3ccc4c(c3)OCO4)c2O[C@@H]1CN(C)Cc1ccc(-c2ccccc2)cc1 | active
21 | CN(C)Cc1cn(CC[C@@H]2CC[C@H](NC(=O)Cc3cccnc3)[C@H](CO)O2)nn1 | inactive
22 | CS(=O)(=O)Nc1ccc2c(c1)[C@@H]1C[C@H](CC(=O)NCc3ccc(-c4ccccc4)cc3)O[C@H](CO)[C@@H]1O2 | inactive
23 | Cc1cc(C(=O)Nc2cccc3c2O[C@@H](CN(C)C(=O)Nc2ccccc2)[C@@H](C)CN([C@@H](C)CO)C3=O)n(C)n1 | inactive
24 | COc1ccc(C[C@H]2c3cc(OC)c(OC)cc3CC[N@+]2(C)CCC(=O)OCCCCCOC(=O)CC[N@+]2(C)CCc3cc(OC)c(OC)cc3[C@@H]2Cc2ccc(OC)c(OC)c2)cc1OC | inactive
25 | CCCCCCCCCCCCCCCC[N+](C)(C)C | active
26 | C[C@@H]1CN([C@H](C)CO)C(=O)c2cc(NS(=O)(=O)c3ccccc3)ccc2O[C@@H](C)CCCCO[C@@H]1CN(C)Cc1ccccc1 | inactive
27 | COC(=O)CNC(=O)c1ccccc1 | inactive
28 | C[C@H]1CN([C@@H](C)CO)C(=O)c2cc(NS(=O)(=O)c3ccc(F)cc3)ccc2O[C@@H]1CN(C)Cc1ccc(Cl)c(Cl)c1 | active
29 | C[C@@H]1CN([C@@H](C)CO)C(=O)c2cccc(NS(=O)(=O)c3ccc(Cl)cc3)c2O[C@@H]1CN(C)Cc1ccc(-c2ccccc2)cc1 | active
30 | C[C@H]1CN([C@@H](C)CO)C(=O)c2cccc(NS(=O)(=O)c3cccs3)c2O[C@H]1CN(C)S(=O)(=O)c1ccc(F)cc1 | inactive
31 | Cc1ccc(S(=O)(=O)Nc2cccc3c2O[C@@H](CN(C)C(=O)Nc2cccc4ccccc24)[C@H](C)CN([C@@H](C)CO)C3=O)cc1 | inactive
32 | COc1ccccc1-c1cccc(-c2nc(C(=O)Nc3nccs3)cc3c2[C@@H](CCO)N(C(=O)CC2CC2)C3)c1 | inactive
33 | C[C@@H]1CN([C@H](C)CO)C(=O)c2c(c3ccccc3n2C)-c2ccccc2CO[C@H]1CN(C)S(=O)(=O)c1ccc(C(F)(F)F)cc1 | active
34 | CO[C@H](CN(C)C(=O)C1CCOCC1)[C@H](C)CN(C(=O)Nc1ccc(C(F)(F)F)cc1)[C@@H](C)CO | inactive
35 | O=C(C[C@@H]1CC[C@H]2[C@@H](COC[C@@H](O)CN2S(=O)(=O)c2ccc(Oc3ccccc3)cc2)O1)NC1CCC1 | inactive
36 | CNC1CCC(c2ccc(Cl)c(Cl)c2)c2ccccc21.Cl (centres undefined) | active
37 | C[C@H](CO)N1C[C@H](C)[C@@H](CN(C)CC2CCOCC2)Oc2cc(C#Cc3ccccc3F)ccc2S1(=O)=O | inactive
38 | C[C@H](CO)N1C[C@H](C)[C@H](CN(C)Cc2ccc(C(F)(F)F)cc2)Oc2c(NC(=O)c3ccc(-c4nccs4)cc3)cccc2C1=O | inactive
